# Test results published in PubChem BioAssay (NCATS).
# Inconclusive results are not listed. Entries that show only a call come without a potency. Activity calls are given as the source filed them. Calls follow the shape of the dose curve; as a rule, active = well fitted inhibition curve with a large enough effect; inconclusive = small, poorly fitted or top-dose-only effect; inactive = no such curve, though single readings can be large or run the other way.
# System: Zika virus NS2B-NS3 protease (linked construct)
# Assay: Primary screen NINDS Rhodamine qHTS for Zika virus inhibitors (AID 1347160); also: nearly all actives have a fitted effect of over 55% in size
# Details: purified NS2B-NS3 protease, Rhodamine110 substrate fluorescence; series mostly up to 57.1 µM
# From the text: Avindra Nath, Ph.D., National Institute of Neurological Disorders and Stroke (NINDS), Bethesda, MD
# Radhakrishnan Padmanabhan, Ph.D., Georgetown University (GU), Washington D.C.
# Zika Virus causes congenital defects, including microcephaly and is associated with Guillain-Barre syndrome, eningoencephalitis and myelitis in infected adult. […] Using a target-based approach, we hope to establish a screening paradigm to uncover novel, cell-active NS2B-NS3 protease (Zika Virus) specific inhibitors from NCATS' collection of small molecules using qHTS.
# Four assay panel was created to identify potential Zika Virus inhibitors. Namely, (1) GU unlinked NS2B-NS3 AMC tagged protease qHTS, (2) GU unlinked NS2B-NS3 Rhodamine tagged protease qHTS, (3) NINDS linked NS2B-NS3 AMC tagged protease qHTS, (4) NINDS linked NS2B-NS3 Rhodamine tagged protease qHTS. Active compounds were re-acquired and re-screened to confirm inhibition. Inhibitors were further screened against various confirmatory and counterscreens in dose response format.
# Early Translation Branch (ETB)
# National Center for Advancing Translational Sciences (NCATS), Rockville, MD
# National Institute of Health (NIH), Bethesda, Maryland
# For the linked assay, Nath lab (NINDS) provided the purified linked NS2B-NS3 protease which is consists of hydrophilic domain of NS2B linked to the NS3 protease domain by a flexible (-[…]-) linker. Control compound aprotinin is obtained from Thermo Scientific (#78432; Waltham, Massachusetts). Rhodamine110 substrate ([N-Cbz]-Nle-Lys-Arg-Arg-Rhod110-Arg-Arg-Lys-Nle-[N-Cbz]) was purchased from either Genscript or Bachem.
# 1536-well Protease (Rhodamine110 Substrate) Assay:
# Briefly, 3 microL of enzyme (25 nM final concentration), in assay buffer (10 mM Tris-HCl pH 8.0 with 0.01% Tween 20) were dispensed into a 1,536-well solid-bottom black plate (Greiner Bio One, Monroe, NC). Twenty-three nL of compounds (final concentration range 7.28 nM to 114 microM) or control Aprotinin (final concentration range 3.47 nM to 114 microM) were transferred via Wako Pin-tool (Wako Automation, Richmond, VA). Samples were incubated (room temperature, protected from light) for 15 minutes followed by a 1 microL Rhodamine110 substrate addition (1.5 microM final concentration). Plates were then immediately read on a ViewLux High-throughput CCD imager (PerkinElmer, Waltham, MA) equipped with FITC fluorescence optics (480(20) nm excitation, 540(25) nm emission), then incubated (room temperature, protected from light) for 15 minutes (~15% conversion). The change in fluorescence intensity over the 15-minute reaction period was normalized against no-inhibitor and no-enzyme controls and the resulting percent inhibition data were fitted to a 4-parameter Hill equation. Aprotinin was used as intraplate control.
# Potency is read from the fitted curve at half-maximal effect.
row,SMILES,Potency
1,NCC(O)c1ccc(O)cc1 (stereo not given),inactive
2,CNC(=O)N1N=C(c2ccc(N)cc2)c2cc3c(cc2CC1C)OCO3 (stereo not given),inactive
3,CNC(=O)c1ccc(N2C(=S)N(c3ccc(C#N)c(C(F)(F)F)c3)C(=O)C23CCC3)cc1F,inactive
4,CC(O)(CS(=O)(=O)c1ccc(F)cc1)C(=O)Nc1ccc(C#N)c(C(F)(F)F)c1 (stereo not given),inactive
5,O=C(O)C(=O)c1cn(Cc2ccccc2)c2ccc(-c3ccc(OC(F)(F)F)cc3)cc12,2510 nM (active)
6,Cc1cc(SCc2sc(-c3ccc(C(F)(F)F)c(F)c3)nc2C)ccc1OCC(=O)O,1780 nM (active)
7,O=c1[nH]c2ccccc2n1C1CCN(CCCC(c2ccc(F)cc2)c2ccc(F)cc2)CC1,inactive
8,C[C@H]1O[C@@H](O[C@H]2[C@@H](O)C[C@H](O[C@H]3[C@@H](O)C[C@H](O[C@H]4CC[C@@]5(C)[C@H](CC[C@@H]6[C@@H]5CC[C@]5(C)[C@@H](C7=CC(=O)OC7)CC[C@]65O)C4)O[C@@H]3C)O[C@@H]2C)C[C@H](O)[C@@H]1O,inactive
9,C[C@@H]1O[C@@H](O[C@H]2C[C@@H](O)[C@]3(CO)[C@H]4[C@H](O)C[C@]5(C)[C@@H](C6=CC(=O)OC6)CC[C@]5(O)[C@@H]4CC[C@]3(O)C2)[C@H](O)[C@H](O)[C@H]1O,inactive
10,COC[C@H]1OC(=O)c2coc3c2[C@@]1(C)C1=C(C3=O)C2CCC(=O)[C@@]2(C)C[C@H]1OC(C)=O (stereo not given in full),inactive
